This is an account of results in ChEMBL document CHEMBL1157539, “Thousands of chemical starting points for antimalarial lead identification” (Nature, 2010).

The Inhibition is the change of the read-out against control, counted positive when it falls.

The experiment deals with HepG2. Nature of the experiment: GSK_TCMDC: Percent inhibition of human HepG2 cell line. Test compounds present at 10uM. The class given is functional.
The compound `CCOC(=O)c1nc(-c2ccc(-c3ccccc3)cc2)[nH]c1N.Cl` yielded an Inhibition of 0%.

Compound `COc1ccc(C2CC(=O)C3=C(C2)NC(C)=C(C(=O)OC2CCCC2)C3c2cccc(O)c2)cc1` (stereo not given) returned an Inhibition of 0%.

For the compound `CCOC(=O)[C@H](Cc1cc([N+](=O)[O-])c(Oc2ccc(OC)c(Cc3ccc(OC)c(C(C)C)c3)c2)c([N+](=O)[O-])c1)NC(=O)C(F)(F)F`, the Inhibition stood at 5%.

`COc1cc(C2=NN(S(=O)(=O)c3c(C)cc(C)cc3C)CCCC2)ccc1Cl`: the Inhibition is on record as 9%.

Turning to `Br.Oc1ccc(CNCCCCCCNCCc2ccc(Cl)cc2)cc1O`, the Inhibition amounted to 2%.

Take `COc1cc(C=NNc2ccnc3cc(Cl)ccc23)ccc1O`: the Inhibition is 15%.

As to `Cc1nc2ccccn2c1C1(O)C(=O)Nc2c(Cl)cc(Cl)cc21` (stereo not given), the Inhibition amounted to 0%.

The compound `COc1ccc2ncc(Cl)c(N3CCC(CCNCc4ccc5c(n4)NC(=O)CS5)CC3)c2c1.Cl` had an Inhibition of 33%.

The compound `N#Cc1ccc(-c2ccc(C(=O)NC3CCN(CCN4CCc5c(cccc5C(F)(F)F)C4)CC3)cc2)cc1` gave an Inhibition of 40%.

`CN1CCN(c2cc3c(cc2Cl)CCN3C(=O)Cc2ccc(Cl)c(NC(=O)Nc3cccc([N+](=O)[O-])c3)c2)CC1` yielded an Inhibition of 0%.

`N#CCCN1CCN(Cc2ccc(-c3ccc(-c4nc5cc(F)ccc5[nH]4)s3)cc2)CC1.O=C(O)C(F)(F)F`: the Inhibition came to 58%.

Turning to `CC(C)(C)c1ccc(NC(=O)c2ccc(CN3CCCN(Cc4cccc(C#N)c4)CC3)cc2)cc1.O=C(O)C(F)(F)F`, the Inhibition came to 54%.

The compound `CNCc1cccc2nc(-c3ccc(Cc4cc(Cl)ccc4OCC(C)C)o3)[nH]c12.Cl` showed an Inhibition of 20%.

`Cc1nc2nc(N)nc(N)c2c(C)c1Cc1cccs1.Cl`: the Inhibition is given as 66%.

`Cl.c1cc2[nH]c(CCCCCc3nc4cc(C5=N[C@@H]6CCCC[C@@H]6N5)ccc4[nH]3)nc2cc1C1=N[C@@H]2CCCC[C@@H]2N1` came in with an Inhibition of 8%.

`CN(C)CCN(C)Cc1ccc(-c2ccc3c(Nc4ccc(Cl)cc4F)ccnc3c2)o1` displayed an Inhibition of 20%.

Turning to `COc1ccc(S(=O)(=O)N2CCCc3ccc(Br)cc32)cc1N1CCN(C(=O)C(Cl)(Cl)Cl)CC1`, the Inhibition was 23%.

`Cn1c(Nc2cc(C(C)(C)C)on2)nc2cc(Nc3ccnc(Nc4cccc(S(=O)(=O)N5CCOCC5)c4)n3)ccc21` yielded an Inhibition of 32%.

The compound `CC[C@H](N/C(=N\c1ccc(-c2ccccc2)cc1)Nc1ccc(C#N)cc1O)c1ccccc1` had an Inhibition of 0%.

Compound `O=C(Nc1ccc(OC2CCN(Cc3ccc(F)cc3)C2)c(Cl)c1)c1cccs1.O=C(O)C(F)(F)F` (stereo not given) came in with an Inhibition of 21%.

The compound `CN1CCN(CCCN(Cc2csc(-c3ccc(CNCc4ccccc4)cc3)n2)C(=O)Nc2cc(Cl)cc(Cl)c2)CC1.O=C(O)C(F)(F)F` showed an Inhibition of 34%.

Turning to `CCN(CC)CCN(Cc1ccc(-c2ccc(C(F)(F)F)cc2)cc1)C(=O)Cn1c(CCc2ccc(F)c(C#N)c2)nc(=O)c2ccccc21.O=C(O)C(O)C(O)C(=O)O`, the Inhibition is 18%.

`Oc1ccc(-c2nc3c4cc(I)ccc4c4ccc(I)cc4c3[nH]2)cc1` had an Inhibition of 0%.

Turning to `CNCc1cccc2nc(-c3csc(Cc4cc(Cl)ccc4OCC(C)C)n3)[nH]c12`, the Inhibition turned out to be 9%.

In turn, `Cc1ccc(N2C(N)=NC(N)=NC2(C)C)cc1Cl.Cl` displayed an Inhibition of 66%.

Consider `Cl.N#Cc1ccc2c(c1)CCN(CCC1CCC(Nc3ncnc4ccccc34)CC1)C2` (stereo not given), for which the Inhibition came to 65%.

`Cc1noc(C)c1-c1cccc(CNCc2cccc(-c3ccc(-c4nc5cccc(C)c5[nH]4)cc3)c2)c1.O=C(O)C(F)(F)F` yielded an Inhibition of 24%.

The compound `COc1ccc(-c2ccc(NC(=O)c3ccc(C#N)cc3)cc2)cc1CNC(C)C.O=C(O)C(F)(F)F` gave an Inhibition of 19%.

`COc1cc(-c2nc3ccc(N4CCN(C)CC4)cc3[nH]2)cc(OC)c1OC` yielded an Inhibition of 6%.

As to `Cl.N=C(Cc1ccc(Cl)cc1)NCCN1CCCCCC1`, the Inhibition is 0%.

The compound `CC(C)CN(c1nc(C(=O)NNC(=O)[C@H](CC2CC2)NC(=O)c2cc3cc(OCCN4CCCCC4)ccc3o2)cs1)C1CC1` came in with an Inhibition of 2%.

Regarding `Cc1ccc(OC2CCN(c3ccc(C(=O)NC4CC4)cn3)CC2)cc1`, the Inhibition is on record as 11%.

For the compound `CCC(=O)OC(CCN(CC)CC)(c1ccccc1)c1ccccc1`, the Inhibition is on record as 30%.

Turning to `O=C(Cc1c[nH]cn1)Nc1cccc(-c2ccc(-c3nc4ccccc4[nH]3)cc2)c1`, the Inhibition is 7%.

With `CS(=O)(=O)c1ccc(CNCc2cccc(-c3ccc(-c4nc5cc(C(F)(F)F)ccc5[nH]4)cc3)c2)cc1.O=C(O)C(F)(F)F`, the Inhibition stood at 31%.
